# Screening data as filed in PubChem BioAssay.
# Most compounds without a hit are left out; they make up all but 1.5% or so of the library.
# RTF Ca sens act = increases calcium sensitivity of human cardiac regulated thin filaments | IANBD-labeled TnC RTF fluorescence at EC20 calcium; 0% EC20 calcium, 100% full calcium | 340,000 compounds, 0.24% hits | activation, % at 7.2 µM | P19429+P45379;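 active = activation above the mean over all tested compounds plus 3 SD, cut at about 30% in these data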;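 also: rise in fluorescence read as greater calcium sensitivity of cardiac thin filaments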
# CRFBP-R2 agonist = agonists of human CRF-binding protein/CRF-R2 receptor complex | HEK293 CRF-R2/CRF-BP, calcium dye fluorescence (FLIPR); percent of saturating CRF peptide response | activation, % at 13.2 µM | 350,000 compounds, 0.46% hits | AID 588473;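 active = activation of at least 50%, plus an integration ratio under a set limit after plate pattern correction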
# IDE cell activ = activators of human insulin-degrading enzyme in cells; P14735; HEK cells, FAbeta-B cleavage, fluorescence polarization; 0% vehicle, 100% cell-free pure enzyme wells; 340,000 compounds, 0.073% hits; activation, % at 5.96 µM;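 active = activation above the mean of all tested compounds plus 3 SD, set per screening campaign, cut at about 17% in these data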
# TPT1 inhibitor = C. albicans TPT1 enzyme inhibition. recombinant caTPT1, FP RNA substrate dephosphorylation. inhibition, % at 5 µM. 300,000 compounds, 0.81% hits. AID 1962;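 active = inhibition above the mean of all tested compounds plus 3 SD, set per screening campaign, cut at about 24% in these data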
# Cardiac RTF inh = cardiac RTF calcium desensitization | AID 493244 | 340,000 compounds, 0.12% hits | inhibition, % at 7.15 µM | IANBD-labeled cardiac RTF, Ca2+ fluorescence;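 active = inhibition above the mean inhibition of all tested compounds plus 3 SD, cut at about 17% in these data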;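 also: assay run at fixed EC70 calcium of 1.6 mM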
# IDE cell inh = inhibits human insulin-degrading enzyme in HEK cells. P14735. FAbetaB cleavage, fluorescence polarization. inhibition, % at 5.59 µM. 320,000 compounds, 0.41% hits;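 active = percent inhibition above the average of all tested compounds plus 3 SD, set per screening campaign, cut at about 16% in these data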;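 also: IDE supplied by intact live HEK cells; FP after avidin binding of uncleaved biotin substrate so inhibition keeps polarization high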
# Numbers stand for hits; . = inactive; / = no result shown; ! = a repeat was not active.
SMILES,RTF Ca sens act,CRFBP-R2 agonist,IDE cell activ,TPT1 inhibitor,Cardiac RTF inh,IDE cell inh
CC(C)(C)C(=O)NC(=S)NNC(=O)c1ccc(Cl)cc1Cl,.,129,.,.,.,.
COc1cc(CC(=O)OCC(=O)c2c[nH]c3ccccc23)cc(OC)c1OC,.,.,.,/,.,.
O=C(CN1CCCC1)Nc1ccccc1Sc1ccccc1,.,52,.,.,.,.
COc1ccc(/C=C\C(=O)O[C@@H]2C(O)C(O[C@@H]3OC(C)[C@H](O[C@@H]4OCC(O[C@H]5O[C@H](CO)[C@@H](O)C(O)C5O)C(O)C4O)C(O)C3O)[C@H](OC(=O)[C@]34CCC(C)(C)C[C@@H]3C3=CCC5[C@@]6(C)CC(O)C(O[C@@H]7OC(CO)C(O)[C@H](O)[C@H]7O)[C@@](C)(C(=O)O)C6CC[C@@]5(C)[C@]3(CO)CC4)O[C@H]2C)cc1 (stereo not given in full),.,132,.,/,.,.
CC(=O)N[C@H]1[C@H]([C@H](O)[C@H](O)CO)O[C@](O)(C(=O)O)C[C@@H]1O,.,.,.,/,.,/
CCCCCCSc1cc(-c2nc3cnccn3c2NCCCC)ccc1OC,.,.,20,/,.,.
COc1ccc(-c2sc3ccc(-c4ccc5c(c4)OCO5)cc3c2-c2ccc(OC)nc2)cc1,.,.,.,/,.,.
COc1ccc(N2CCN(C(=O)CNC(=O)c3ccco3)CC2)cc1,.,.,.,.,.,.
O=C(C1CCCC1)N1CCCC(Nc2ccc(F)cc2)C1 (stereo not given),.,117.5,.,.,.,.
C/C=C(/C)C(=O)OC1CC(C)(C)C[C@H]2C3=CC[C@@H]4[C@@]5(C)CCC(O[C@@H]6O[C@@H](C(=O)O)[C@@H](O)C(O[C@@H]7OC[C@H](O)[C@@H](O)[C@@H]7O[C@@H]7OC(CO)C(O)[C@@H](O)[C@@H]7O)C6O[C@@H]6OC(CO)C(O)C(O)C6O)[C@@](C)(CO)[C@@H]5CC[C@]4(C)[C@]3(C)CC(O)[C@@]12CO (stereo not given in full),.,112,.,/,.,.
CC(=O)Oc1ccc2c(c1)O/C(=C\c1ccncc1)C2=O,60,127,.,.,.,.
Cc1ccc2c(c1)c1c(n2CC(O)CNC2CCCC2)CCCC1 (stereo not given),.,.,18,.,.,.
CCOc1ccc(N2CC(C(=O)NCCc3c[nH]c4ccc(C)cc34)CC2=O)cc1 (stereo not given),.,.,.,.,.,.
CC1O[C@@H](OC2C(O)C(O)C(CO)O[C@H]2OC2C[C@]3(C)C(CC(O)C4[C@@H]([C@]5(C)CC[C@@H](C(C)(C)O)O5)CC[C@]43C)[C@@]3(C)CCC(O)C(C)(C)C23)C(O)C(O)C1O (stereo not given in full),.,.,21.4,/,.,.
COC1=C/C(=C/c2c(N)n3nc(-c4ccc(C)cc4)sc3nc2=O)C=CC1=O,.,195,.,/,.,/
CC(C)OC(=O)c1c2c(n3ccccc13)C(=O)c1ccccc1C2=O,.,181.6,.,.,.,.
C#CCOCCOCCOCCNc1nc(N2CCN(C(=O)CCCCCCCCCCNC(=O)[C@@H](CCSC)n3cc(CCO)nn3)CC2)nc(N2CCN(C(=O)CCCCCCCCCCNC(=O)[C@H](CO)n3cc(CCCCCN)nn3)CC2)n1,.,.,29,.,.,.
COc1ccc(N(CC(=O)NN=C2CCN(C)CC2)S(=O)(=O)c2ccccc2)c(OC)c1,.,.,.,.,.,.
CN1C(=O)[C@H]2[C@@H](c3ccc(C(F)(F)F)cc3)N[C@]3(CCCN(CC4CCCCC4)C3=O)[C@H]2C1=O,/,.,/,/,/,/
NC(=O)c1cc2ccccc2oc1=NCc1ccccc1,.,.,.,.,.,.
CC1CCN(CCCNC(=O)CCNC(=O)Cn2cnc3ccccc3c2=O)CC1,.,.,.,.,.,.
C/C(=N/NC(=O)CNC(=O)Cc1ccccc1)c1ccco1,38.9,.,.,.,.,.
Cc1ccc(S(=O)(=O)N2CCN(C(=O)CSc3ncn[nH]3)CC2)cc1,.,.,.,/,.,.
Cc1cc(C)cc(NC(=O)CSc2nc3nc(C)cc(C)n3n2)c1,.,.,.,/,.,.
CCOC(=O)c1c(C=O)c(C)n(Cc2ccc(C)cc2)c1C,.,.,.,.,.,.
SMILES,RTF Ca sens act,CRFBP-R2 agonist,IDE cell activ,TPT1 inhibitor,Cardiac RTF inh,IDE cell inh
Cc1cc2n(n1)C(c1ccccc1)CC(c1ccc(Br)cc1)=N2 (stereo not given),.,.,.,.,.,.
N#Cc1c(-c2ccc(Cl)cc2)cc(-c2ccccc2)nc1SCC(=O)O,.,.,.,.,.,.
CCOc1cc(/C=C(\C#N)C(=O)Nc2ccccn2)ccc1O,.,.,.,.,.,.
O=C(Nc1ccc2c(c1)OCCO2)c1cccc(Cl)c1Cl,39,.,.,.,.,.
C#CCOCCOCCOCCNc1nc(N2CCN(C(=O)CCCCCCCCCCNC(=O)[C@H](CCCN=C(N)N)n3cc(C[C@@H](C)CC)nn3)CC2)nc(N2CCN(C(=O)CCCCCCCCCCNC(=O)[C@@H]([C@H](C)CC)n3cc(CCCCCN)nn3)CC2)n1,/,/,/,.,/,.
O=c1[nH]c2ccc(N=Cc3c(O)ccc4cc(Br)ccc34)cc2[nH]1,30,.,.,/,.,/
CCn1c(/C=C/N(C(C)=O)c2ccccc2)[n+](CC)c2ccc(Cl)cc21,.,.,.,.,.,.
CCn1ncc(Br)c1C(=O)Nc1cccc(C(C)=O)c1,.,.,.,.,.,.
CC(C)(C)C(=O)NC(=S)NNC(=O)c1ccc(-c2ccccc2)cc1,.,163,.,.,.,.
C/C=C(\C)C(=O)OC1[C@H](OC(C)=O)C2(CO)C(CC1(C)C)C1=CCC3C4(C)CCC(O[C@@H]5O[C@H](C(=O)O)[C@@H](O[C@@H]6O[C@H](CO)[C@@H](O)[C@H](O)[C@H]6O)[C@H](O)[C@H]5O[C@H]5O[C@H](CO)[C@@H](O)[C@H](O)[C@H]5O)[C@](C)(CO)C4CCC3(C)[C@]1(C)C[C@H]2O (stereo not given in full),.,159,.,/,.,/
CCOCCCNC(=S)N1CCC(NC(=O)C23CC4CC(CC(C4)C2)C3)CC1,.,.,.,.,.,.
Cc1ccc(S(=O)(=O)/N=C2/NC(=O)/C(=C\c3cc(Br)cc(Br)c3O)S2)cc1,63,77,.,/,.,/
Cc1ccc2oc(=O)c(/C=C(\O)c3cccs3)nc2c1,.,120,.,.,.,.
CCCn1c(=O)c(C(=O)NNC(=O)c2ccc(Cl)cc2Cl)c(O)c2ccccc21,.,70,.,.,.,.
COCc1cccc(C2=CC(=O)C[C@H](c3ccc(OC)cc3)C2)c1,.,.,.,/,.,.
O=c1nc(-c2ccccc2)n(-c2ccc(Cl)cc2)[nH]1,.,91,.,.,.,.
Cc1cc(=O)cc(C)n1-c1ccccc1Br,.,.,.,.,.,.
N#CC(C#N)=C(Nc1ccc(F)cc1)SCc1cccc(F)c1,.,105.0,.,.,.,.
Cc1cccc(C(=O)NC(=S)NNC(=O)c2cccs2)c1,.,270,.,.,.,.
COC(=O)C(=C/C(C)=C/c1cccnc1)C(=O)OC,.,.,.,.,.,.
Cc1cc2nc3c(=O)[nH]c(=S)[nH]c3nc2cc1NC(=O)C(F)(F)F,65,.,.,.,.,.
CC(C)Nc1ncnc2c1cnn2Cc1ccccc1Cl,.,.,.,.,.,.
N#Cc1c(N2CCN(c3ccc([N+](=O)[O-])cc3)CC2)[n+](=O)c2ccc(Cl)cc2n1[O-],.,.,.,/,.,/
CS(=O)(=O)NN1C(=O)c2ccccc2NC1c1cccc(O)c1 (stereo not given),.,.,.,.,.,.
O=c1[nH]c2cc(Cl)c(Br)cc2o1,.,.,.,/,.,/
CC(C)c1nc2scc(-c3ccc(Cl)cc3)c2c(=O)n1N,.,.,.,.,.,.
CC(=O)c1ccc2noc(-c3ccccc3)c2c1,.,.,.,.,.,.
